PubChem BioAssay (NCATS)
Inconclusive results are not listed. Entries that show only a call come without a potency. Calls of active or inactive are those of the source. Unless noted, the call rests on the fitted dose curve; in most records, active means well fitted curve in the direction sought with a large enough effect; inconclusive means small, poorly fitted or top-dose-only effect, or another doubt; inactive means no such curve, though single readings can be large; an effect the other way counts as inactive or inconclusive.

Legend:
[1] = Nrf2 qHTS screen for inhibitors: Validation (AID 493153; active means well fitted inhibition curve with a large enough effect in the main read-out, with a control signal flat, not every such curve was filed as active; further: potency means the concentration at half of the fitted maximal effect); settings: Potency: luciferase luminescence; viability change: measured here: cytotoxicity max response
Method in brief: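 Concentration-response on A549 ARE_Fluc reporter cells exposed 18-24 h at 37 C, 5% CO2. Cytotoxicity read first by CellTiter-Fluor fluorescence (Ex 405/Em 525), then Nrf2 inhibition by BugLite luminescence after 15 min.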

[2] = qHTS for Inhibitors of Cell Surface uPA Generation: Validation Assay (AID 493164);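 further: RAW 264.7 macrophage cells exposed to compound for 18 h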
Method in brief: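 ATP-Lite luminescence read-out: ATP remains high when uPA activity-dependent LF translocation into the cytoplasm is blocked. RAW 264.7 cells, 18 h compound exposure at 37 C; 7-point titration, 2.45 nM to 38.3 uM final.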

[3] = molecular target: Galactokinase (Homo sapiens) (UniProt P51570); experiment: qHTS Validation Assay for Inhibitors of Human Galactokinase (GALK) (AID 493189)
Galactokinase (Homo sapiens), sequence (P51570 whole entry, looked up): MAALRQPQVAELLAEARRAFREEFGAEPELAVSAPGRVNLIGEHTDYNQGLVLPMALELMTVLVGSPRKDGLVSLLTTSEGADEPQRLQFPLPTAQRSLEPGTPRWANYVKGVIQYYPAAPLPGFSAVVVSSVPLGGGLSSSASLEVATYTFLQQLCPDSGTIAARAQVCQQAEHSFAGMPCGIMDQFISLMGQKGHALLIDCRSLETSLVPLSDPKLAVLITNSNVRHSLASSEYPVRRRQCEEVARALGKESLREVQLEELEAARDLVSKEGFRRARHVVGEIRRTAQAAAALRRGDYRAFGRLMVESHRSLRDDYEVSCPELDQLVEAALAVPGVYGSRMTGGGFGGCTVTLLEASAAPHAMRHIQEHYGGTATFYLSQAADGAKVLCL
Method in brief: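 Luminescence from leftover ATP (Kinase-Glo Plus, 10 min) served as read-out after a 1 h room-temperature reaction of 5 nM GALK, 100 uM galactose and 35 uM ATP at pH8.0.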

[4] = Validation screen for small molecules that induce DNA re-replication in SW480 colon adenocarcinoma cells (AID 504364)
Method in brief: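 Image-based DNA content read-out: Hoechst stain 40 min, total nuclear fluorescence intensity (ex 405 nm, em 500-530 nm) after 48 h compound exposure of 250 SW480 cells/well at 37 C, 5% CO2, versus DMSO vehicle.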

[5] = molecular target: Peptidyl-prolyl cis-trans isomerase NIMA-interacting 1 (Homo sapiens) (UniProt Q13526); experiment: qHTS Validation Assay to Find Inhibitors of Pin1 (AID 504536; active means well fitted inhibition curve with a large enough effect in the polarisation, with a control signal flat, not every such curve was filed as active; the % refers to the polarisation)
Peptidyl-prolyl cis-trans isomerase NIMA-interacting 1 (Homo sapiens), sequence (Q13526 whole entry, looked up): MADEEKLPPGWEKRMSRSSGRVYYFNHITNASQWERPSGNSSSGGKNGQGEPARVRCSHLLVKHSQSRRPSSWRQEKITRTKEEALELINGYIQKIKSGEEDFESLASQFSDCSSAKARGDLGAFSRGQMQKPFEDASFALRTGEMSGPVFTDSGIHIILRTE
Method in brief: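 Fluorescence polarization competition: compounds (titration) displace HiFluor-488-labeled Pin1-1b peptide from Pin1 (0.3 uM final) in pH 7.5 HEPES buffer with DTT, 10 min at room temperature; %Activity normalized to no-enzyme wells, curves fitted.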

[6] = molecular target: Phosphoglycerate kinase, glycosomal (Trypanosoma brucei brucei) (UniProt P07378); experiment: qHTS Validation Assay to Find Inhibitors of Phosphoglycerate Kinase (AID 504547)
Phosphoglycerate kinase, glycosomal (Trypanosoma brucei brucei), sequence (P07378 whole entry, looked up): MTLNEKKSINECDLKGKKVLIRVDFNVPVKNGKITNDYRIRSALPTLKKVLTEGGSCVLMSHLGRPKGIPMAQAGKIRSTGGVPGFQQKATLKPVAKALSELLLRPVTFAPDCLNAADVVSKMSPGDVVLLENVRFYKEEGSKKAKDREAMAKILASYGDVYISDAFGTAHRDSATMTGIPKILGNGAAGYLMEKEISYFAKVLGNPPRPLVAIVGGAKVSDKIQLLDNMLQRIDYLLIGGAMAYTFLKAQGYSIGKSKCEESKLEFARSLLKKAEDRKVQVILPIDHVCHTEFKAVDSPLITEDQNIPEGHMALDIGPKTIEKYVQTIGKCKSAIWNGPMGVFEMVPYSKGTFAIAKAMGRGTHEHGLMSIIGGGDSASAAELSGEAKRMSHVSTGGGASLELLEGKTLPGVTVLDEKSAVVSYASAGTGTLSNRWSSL
Method in brief: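 Luminescence end-point (Kinase-Glo Plus, 10 min) after a 60 min room-temperature coupled reaction. GAPDH at 100nM final supplies 1,3-BPG to PGK. Buffer: 100mM TEA pH 7.6, 5mM MgCl2, 0.01% Tween-20. Wells lacking PGK served as controls.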

[7] = molecular target: phosphoglycerate mutase (Leishmania major) (UniProt Q4Q090); experiment: qHTS Validation Assay to Find Inhibitors of Phosphoglycerate Mutase (AID 504548); settings: Potency: inhibition qHTS;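 further: end-point luminescence from Kinase-GloPlus after the PGAM reaction; series mostly up to about 58 µM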
phosphoglycerate mutase (Leishmania major), sequence (Q4Q090 1-553): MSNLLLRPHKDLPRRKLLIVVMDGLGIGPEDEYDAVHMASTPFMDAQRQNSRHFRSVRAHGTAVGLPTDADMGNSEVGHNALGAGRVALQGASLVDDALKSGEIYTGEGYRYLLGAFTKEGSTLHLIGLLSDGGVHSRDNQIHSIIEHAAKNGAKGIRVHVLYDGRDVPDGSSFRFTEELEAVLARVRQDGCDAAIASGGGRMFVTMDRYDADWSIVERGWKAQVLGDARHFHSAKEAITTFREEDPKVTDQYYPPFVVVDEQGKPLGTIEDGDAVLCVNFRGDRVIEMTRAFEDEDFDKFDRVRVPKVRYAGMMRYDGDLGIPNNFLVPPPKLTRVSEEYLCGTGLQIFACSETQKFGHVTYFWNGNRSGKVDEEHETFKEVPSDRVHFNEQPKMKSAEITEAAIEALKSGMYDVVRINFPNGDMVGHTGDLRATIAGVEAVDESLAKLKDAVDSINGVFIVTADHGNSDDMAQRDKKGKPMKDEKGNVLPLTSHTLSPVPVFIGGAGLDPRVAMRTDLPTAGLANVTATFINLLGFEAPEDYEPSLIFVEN
Method in brief: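 Inhibition of L. major PGAM was assessed by Kinase-GloPlus luminescence following a 45-minute room-temperature reaction with enzyme at 1.25nM final.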

[8] = molecular target: Ubiquitin carboxyl-terminal hydrolase 1 (Homo sapiens) (UniProt O94782); experiment: Inhibitors of USP1/UAF1: Pilot qHTS (AID 504865); further: nearly all actives have a fitted effect of over 35% in size; further: potency means the concentration at half of the fitted maximal effect
Ubiquitin carboxyl-terminal hydrolase 1 (Homo sapiens), sequence (O94782 whole entry, looked up): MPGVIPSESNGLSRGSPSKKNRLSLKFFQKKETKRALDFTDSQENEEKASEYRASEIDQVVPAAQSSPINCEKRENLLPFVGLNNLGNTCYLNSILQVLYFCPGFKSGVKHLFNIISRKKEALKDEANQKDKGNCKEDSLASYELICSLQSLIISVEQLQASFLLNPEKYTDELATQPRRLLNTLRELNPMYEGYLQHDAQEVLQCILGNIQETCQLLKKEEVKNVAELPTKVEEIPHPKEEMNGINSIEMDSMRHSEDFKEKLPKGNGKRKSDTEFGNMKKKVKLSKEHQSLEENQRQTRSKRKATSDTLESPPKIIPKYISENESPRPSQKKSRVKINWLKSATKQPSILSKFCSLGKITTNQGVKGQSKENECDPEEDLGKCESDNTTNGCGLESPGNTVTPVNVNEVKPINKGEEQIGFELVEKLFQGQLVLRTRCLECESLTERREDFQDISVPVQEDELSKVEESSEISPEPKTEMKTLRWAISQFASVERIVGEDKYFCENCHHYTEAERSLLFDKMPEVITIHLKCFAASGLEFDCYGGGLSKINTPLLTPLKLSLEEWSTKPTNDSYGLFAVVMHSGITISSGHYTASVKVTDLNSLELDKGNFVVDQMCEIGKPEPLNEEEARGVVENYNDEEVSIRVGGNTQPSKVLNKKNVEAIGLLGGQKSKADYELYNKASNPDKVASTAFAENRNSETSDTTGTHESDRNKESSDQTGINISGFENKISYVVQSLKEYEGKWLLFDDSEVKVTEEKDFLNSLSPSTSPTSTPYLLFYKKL
Method in brief: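 1nM USP1/UAF1 + cpd, 15 min RT; start w/ Ub-Rho 150nM final; kinetic FL 480/540 nm, 6 reads q60 s. Buffer 50mM HEPES pH 7.8, 0.5mM EDTA, 1mM TCEP, 0.01% Tween-20, 0.1 mg/ml BSA.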

[9] = qHTS for Inhibitors of ATXN expression: Validation of Cytotoxic Assay (AID 588349); further: potency means the concentration at half of the fitted maximal effect
Method in brief: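 Cytotoxicity counter-screen: ATP-based luminescent viability (CellTiter Glo) after 72 hr exposure of HEK293 cells to a compound titration at 37 degrees C.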

[10] = qHTS for Inhibitors of ATXN expression: Validation (AID 588378); further: nearly all actives have a fitted effect of over 75% in size; further: potency means the concentration at half of the fitted maximal effect
Method in brief: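 Cells: HEK293-ATXN2-FFLuc, phenol-red free DMEM, 2 h attachment. Compound pin-transfer, 24 h, 37 degrees C, 5% CO2. CellTiter-Fluor 30 min, Ex405/Em525; Bright-Glo 5 min, luminescence 2 s exposure.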

[11] = molecular target: DNA dC->dU-editing enzyme APOBEC-3G (Homo sapiens) (UniProt Q9HC16); experiment: qHTS for inhibitors of Vif-A3G interactions: Validation (AID 588379)
DNA dC->dU-editing enzyme APOBEC-3G (Homo sapiens), sequence (Q9HC16 whole entry, looked up): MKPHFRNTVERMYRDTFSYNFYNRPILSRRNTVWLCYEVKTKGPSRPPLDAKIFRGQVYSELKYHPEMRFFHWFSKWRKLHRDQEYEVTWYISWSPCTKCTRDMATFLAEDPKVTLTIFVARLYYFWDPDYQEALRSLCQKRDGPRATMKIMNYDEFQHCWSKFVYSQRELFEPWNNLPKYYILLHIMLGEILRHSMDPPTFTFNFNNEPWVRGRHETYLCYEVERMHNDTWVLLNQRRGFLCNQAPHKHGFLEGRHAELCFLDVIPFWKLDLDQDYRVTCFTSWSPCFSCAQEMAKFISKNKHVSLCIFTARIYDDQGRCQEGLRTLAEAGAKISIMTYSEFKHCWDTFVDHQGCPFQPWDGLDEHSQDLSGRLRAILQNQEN
Method in brief: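 Yellow fluorescence (Ex 488, Em 500-530) of Vif-coexpressing HeLa A3G-eYFP cells, scanned by Acumen cytometer, reports blocked A3G degradation. Cells plated at 700/well overnight at 37 deg C before compound addition, then a further overnight compound incubation at 37 deg C.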

SMILES | Potency [1] | viability change [1] [%] | outcome [2] | Potency [3] | Potency [4] | Potency [5] | Potency [6] | Potency [7] | Potency [8] | Potency [9] | Potency [10] | Potency [11]
CC[N+](CC)(CC)CC(=O)Nc1c(C)cccc1C | inactive | -3.66 | inactive | inactive | inactive | inactive | inactive | inactive | inactive | inactive | inactive | inactive
NC(C(=O)N[C@@H]1C(=O)N2C(C(=O)O)=C(Cl)CS[C@H]12)c1ccccc1 (stereo partly drawn) | inactive | 1.5 | inactive | inactive | inactive | inactive | inactive | inactive | inactive | inactive | inactive | 
NCC(O)(CS(=O)(=O)O)c1ccc(Cl)cc1 (stereo not drawn) | inactive | 4.12 | inactive | inactive | inactive | inactive | inactive | inactive | inactive | inactive | inactive | 
COCc1nc2c([nH]1)c(=O)n(C)c(=O)n2CC(C)C | inactive | 1.53 | inactive | inactive | inactive | inactive | inactive | inactive | inactive | inactive | inactive | inactive
O=C(O)C1=CCNCC1 | inactive | 7.14 | inactive | inactive | inactive | inactive | inactive | inactive | inactive | inactive | inactive | inactive
O=C(N[C@@H](Cc1ccccc1)C(=O)CCl)OCc1ccccc1 | 14.6 µM (active) | -11.4 | inactive | inactive | inactive | inactive | inactive | inactive | 28.2 µM (active) | 3.55 µM (active) | 3.98 µM (active) | 
NC(N)=NC(N)=Nc1ccccc1 | inactive | -4.42 | inactive | inactive | inactive | inactive | inactive | inactive | inactive | inactive | inactive | inactive
NC(=O)CNCCC(c1ccccc1)c1ccccc1 | inactive | 12.7 | inactive | inactive | inactive | inactive | inactive | inactive | inactive | inactive | inactive | 
O=C(O)/C=C/c1cnc[nH]1 | inactive | -12.4 | inactive | inactive | inactive | inactive | inactive | inactive | inactive | inactive | inactive | 
N[C@@H](CS(=O)O)C(=O)O | inactive | -0.201 | inactive | inactive | inactive | inactive | inactive | inactive | inactive | inactive | inactive | inactive
O=C(c1ccc2c(c1)OCCO2)N1CCCCC1 | inactive | 1.66 | inactive | inactive | inactive | inactive | inactive | inactive | inactive | inactive | inactive | 
Oc1cc(O)c2c(c1)O[C@H](c1ccc(O)c(O)c1)[C@@H](O)C2 | inactive | 1.23 | inactive | inactive | inactive | inactive | inactive | inactive | inactive | inactive | inactive | inactive
O=C(O)c1cccnc1C(=O)O | inactive | 1.3 | inactive | inactive | inactive | inactive | inactive | inactive | inactive | inactive | inactive | inactive
NC(=O)CC[C@H](N)C(=O)O | inactive | 2.88 | inactive | inactive | inactive | inactive | inactive | inactive | inactive | inactive | inactive | 
c1ccc(C2CN3CCSC3=N2)cc1 (stereo not drawn) | inactive | 5.53 | inactive | inactive | inactive | inactive | inactive | inactive | inactive | inactive | inactive | 
CC1C(=O)N(C)C(=O)c2nc[nH]c21 (stereo not drawn) | inactive | -0.209 | inactive | inactive | inactive | inactive | inactive | inactive |  | inactive | inactive | 
CN1CCCC1CCOC(C)(c1ccccc1)c1ccc(Cl)cc1 (stereo not drawn) | inactive | -0.239 | inactive | inactive | inactive | inactive | inactive | inactive | inactive |  | 12.6 µM (active) | 
NCCCCN=C(N)N | inactive | -0.37 | inactive | inactive | inactive | inactive | inactive | inactive | inactive | inactive |  | inactive
CC(N)=NCCCC[C@@H](N)C(=O)O | inactive | -0.552 | inactive | inactive | inactive | inactive | inactive | inactive |  | inactive | inactive | 
